# “And” between values parts separate entries of the source, which are not always exact repeats. Identical values can stand only once. Records with an inconclusive call do not appear. Entries that show only a call come without a potency. The source holds several records for some structures; these can differ, active in one and inactive in another. The source made the active and inactive calls. Unless noted, the call rests on the fitted dose curve; in most records, active means well fitted curve in the direction sought with a large enough effect in the repeat runs; inconclusive means weak or mixed curves; inactive means no such curve, though single readings can be large; an effect the other way counts as inactive or inconclusive.
# Experiments:
# [1] = qHTS assay for small molecule agonists of the p53 signaling pathway - cell viability (AID 651633; calls by dose curve; further: nearly all actives have a fitted effect of over 30% in size; further: potency means the concentration at half of the fitted maximal effect)
# In short: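 p53RE-bla cells were treated with compound for 16 hours at 37 C. Cytotoxicity was then measured as CellTiter-Glo luminescence after 30 min at room temperature.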
# [2] = qHTS assay for small molecules that induce genotoxicity in human embryonic kidney cells expressing luciferase-tagged ATAD5 - cell viability (AID 651634; calls by dose curve; further: nearly all actives have a fitted effect of over 25% in size; further: potency means the concentration at half of the fitted maximal effect)
# In short: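 Quantitative high-throughput format. HEK293T cells expressing ATAD5 fused to luciferase were plated at 2,000 cells/well and treated 15.5 hr with compound versus DMSO. Viability was determined by fluorescent live-cell protease substrate, 30 min at 37C.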
# [3] = qHTS assay for small molecule disruptors of the mitochondrial membrane potential - cell viability (AID 720634; calls by dose curve; further: nearly all actives have a fitted effect of over 20% in size; further: potency means the concentration at half of the fitted maximal effect)
# In short: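 Same-well counter-screen: following the MMP dye addition, CellTiter-Glo was added to 1 hr compound-treated HepG2 cells and luminescence read after 30 min at room temperature.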
# [4] = qHTS assay for small molecule disruptors of the mitochondrial membrane potential (AID 720635); further: potency means the concentration at half of the fitted maximal effect
# In short: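 HepG2 cells exposed to compound 1 hr at 37C, then Mito-MPS dye 30 min. Ratio read of aggregate (540/590 nm) versus monomer (490/535 nm) fluorescence.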
# [5] = qHTS assay to test for compound auto fluorescence at 590 nm (red) in HepG2 cells (AID 720674)
# In short: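 HepG2 cells, 2,000 per well in MEM with 10% FBS, attached overnight at 37 C, then got 23 nL compound or DMSO. After 1 hr at 37 C, 5% CO2, red fluorescence was read at 540/590 nm against Rose Bengal sodium as reference.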
# [6] = qHTS assay to test for compound auto fluorescence at 535 nm (green) in HepG2 cells (AID 720675)
# [7] = qHTS assay to test for compound auto fluorescence at 460 nm (blue) in HEK293 cells (AID 720678)
# In short: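 Intrinsic compound fluorescence is recorded in live HEK293 cultures after overnight incubation at 37C, 5% CO2, using excitation 405 nm and emission 460 nm. Values are referenced to triamterene.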
# [8] = qHTS assay to test for compound auto fluorescence at 535 nm (green) in HEK293 cells (AID 720680)
# [9] = qHTS assay to test for compound auto fluorescence at 460 nm (blue) in HEK293 cell free culture (AID 720681)
# In short: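 Compounds were added to cell-free DMEM with 10% FBS and fluorescence read directly. The blue channel used 405 nm excitation and 460 nm emission, with triamterene as the reference fluorophore.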
# [10] = qHTS assay to test for compound auto fluorescence at 535 nm (green) in HEK293 cell free culture (AID 720682)
# In short: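 Each library compound, or DMSO control, is added by pintool to medium alone, comprising DMEM and 10% FBS. Emission at 535 nm following 485 nm excitation is quantified against fluorescein.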
# [11] = qHTS assay to test for compound auto fluorescence at 590 nm (red) in HEK293 cell free culture (AID 720683)
# In short: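 Cell-free wells of DMEM with 10% FBS received compound, and intrinsic fluorescence was read at excitation/emission 540/590 nm. Values expressed as equivalence to Rose Bengal sodium.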
# [12] = qHTS assay to test for compound auto fluorescence at 590 nm (red) in HepG2 cell free culture (AID 720684)
# In short: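 Rose Bengal sodium served as the reference for red signal. Test compounds were dispensed into serum-containing MEM (10% FBS) without cells, and plates were read at 540/590 nm.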
# [13] = qHTS assay to test for compound auto fluorescence at 460 nm (blue) in HepG2 cell free culture (AID 720685)
# In short: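 Cell-free plates of MEM plus 10% FBS received 23 nL compound or DMSO vehicle; blue-channel (405/460 nm) intensity scored against triamterene as reference fluorophore.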
# [14] = qHTS assay to test for compound auto fluorescence at 535 nm (green) in HepG2 cell free culture (AID 720686)
# [15] = qHTS assay to test for compound auto fluorescence at 460 nm (blue) in HepG2 cells (AID 720687)
# In short: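 HepG2 cells in MEM with 10% FBS, attached overnight at 37 C, were exposed to compound or DMSO for 1 hr at 37 C, 5% CO2. Blue fluorescence was read at 405/460 nm, with triamterene as reference fluorophore.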
# [16] = target: Glucocorticoid receptor (Homo sapiens) (UniProt P04150); experiment: qHTS assay to identify small molecule agonists of the glucocorticoid receptor (GR) signaling pathway (AID 720691; active means well fitted activation curve with a large enough effect in the signal ratio in the repeat runs, not every such curve was filed as active; the % refers to the signal ratio)
# In short: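 A HeLa cervical cancer line expressing GR and a glucocorticoid response element-driven beta-lactamase gene is treated with compounds for 18 h; LiveBLAzer B/G FRET substrate is then applied and fluorescence read.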
# [17] = target: Glucocorticoid receptor (Homo sapiens) (UniProt P04150); experiment: qHTS assay to identify small molecule antagonists of the glucocorticoid receptor (GR) signaling pathway (AID 720692; active means well fitted inhibition curve with a large enough effect in the signal ratio in the repeat runs, not every such curve was filed as active; the % refers to the signal ratio; further: potency means the concentration at half of the fitted maximal effect)
# In short: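 GRE-bla HeLa line, dex-stimulated (5 nM final). Compound exposure 18 h, 37 C. Beta-lactamase FRET read after 2 h RT substrate.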
# [18] = qHTS assay to test for compound auto fluorescence at 590 nm (red) in HEK293 cells (AID 720679)
# In short: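 Red autofluorescence, HEK293 cells: 2,000 cells/well; attach 4-5 hr 37C; add 23 nL cpd or DMSO; incubate o/n 37C 5% CO2; read Ex540/Em590; Rose Bengal sodium reference.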
# Glucocorticoid receptor (Homo sapiens), sequence (P04150 whole entry, looked up): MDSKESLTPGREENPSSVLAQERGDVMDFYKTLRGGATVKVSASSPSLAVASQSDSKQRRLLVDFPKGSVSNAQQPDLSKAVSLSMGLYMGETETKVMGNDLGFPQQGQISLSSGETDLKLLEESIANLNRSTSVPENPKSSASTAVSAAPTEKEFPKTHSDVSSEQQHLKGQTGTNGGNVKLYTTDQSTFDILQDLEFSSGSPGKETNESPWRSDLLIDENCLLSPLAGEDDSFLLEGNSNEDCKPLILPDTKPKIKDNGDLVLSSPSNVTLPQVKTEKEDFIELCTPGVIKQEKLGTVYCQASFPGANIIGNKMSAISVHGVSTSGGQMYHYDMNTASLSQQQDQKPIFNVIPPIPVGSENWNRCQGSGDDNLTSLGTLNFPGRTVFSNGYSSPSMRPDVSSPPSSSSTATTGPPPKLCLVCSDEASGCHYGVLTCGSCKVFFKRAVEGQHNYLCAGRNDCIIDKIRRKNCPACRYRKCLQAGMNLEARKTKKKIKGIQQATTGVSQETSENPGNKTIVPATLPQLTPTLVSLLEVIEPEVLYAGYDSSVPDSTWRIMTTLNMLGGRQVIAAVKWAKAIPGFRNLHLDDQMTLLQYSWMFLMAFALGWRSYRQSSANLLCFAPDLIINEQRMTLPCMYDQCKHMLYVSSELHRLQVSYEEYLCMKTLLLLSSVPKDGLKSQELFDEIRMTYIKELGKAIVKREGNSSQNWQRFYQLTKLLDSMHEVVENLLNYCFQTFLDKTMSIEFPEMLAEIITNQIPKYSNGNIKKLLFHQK
SMILES,Potency [1],Potency [2],Potency [3],Potency [4],Potency [5],Potency [6],Potency [7],Potency [8],Potency [9],Potency [10],Potency [11],Potency [12],Potency [13],Potency [14],Potency [15],Potency [16],Potency [17],Potency [18]
Nc1c2c(nc3ccccc13)CCCC2,inactive,inactive,inactive,inactive,inactive,inactive,inactive,inactive,inactive,inactive,inactive,inactive,inactive,inactive,inactive,–,–,–
CCN(CC)C(=O)c1cccc(C)c1,inactive,inactive,inactive,–,inactive,inactive,–,inactive,inactive,inactive,inactive,inactive,inactive,inactive,inactive,inactive,inactive,–
CCCCCCCCCCCC[N+](C)(C)Cc1ccccc1,18.8 µM (active) and 47.6 µM (active) and 29.7 µM (active),26.8 µM (active) and 74.5 µM (active),inactive,8.41 µM (active) and 19 µM (active) and 21 µM (active),inactive,inactive,–,inactive,inactive,inactive,inactive,inactive,inactive,inactive,inactive,–,–,inactive
CC/C(=C(\c1ccccc1)c1ccc(OCCN(C)C)cc1)c1ccccc1,54.5 µM (active) [middle of 5 runs],29.8 µM (active) and 61.5 µM (active),54.8 µM (active) and 61.1 µM (active),–,inactive,inactive,–,inactive,inactive,inactive,inactive,inactive,inactive,inactive,inactive,–,–,inactive
CC(C)NCC(O)c1ccc(O)c(O)c1 (stereo not drawn),inactive,inactive,inactive,inactive,inactive,inactive,inactive,inactive,inactive,inactive,inactive,inactive,inactive,inactive,inactive,inactive,inactive,inactive
O=S1(=O)OC(c2ccc(O)cc2)(c2ccc(O)cc2)c2ccccc21,inactive,48.6 µM (active) and 8.63 µM (active),–,–,inactive,inactive,inactive,inactive,inactive,inactive,inactive,inactive,inactive,inactive,inactive,–,–,–
CC(=O)CC(c1ccccc1)c1c(O)c2ccccc2oc1=O (stereo not drawn),–,inactive,inactive,–,inactive,inactive,inactive,inactive,inactive,inactive,inactive,inactive,inactive,inactive,inactive,–,–,–
Cc1ccc(S(=O)(=O)O)cc1,inactive,inactive,inactive,inactive,inactive,inactive,–,inactive,inactive,inactive,inactive,inactive,inactive,inactive,inactive,–,–,inactive
C/C=C/C=C/C(=O)O,inactive,inactive,inactive,inactive,inactive,inactive,inactive,inactive,inactive,inactive,inactive,inactive,inactive,inactive,inactive,–,–,inactive
Nc1c(N=Nc2ccc(-c3ccc(N=Nc4cc(S(=O)(=O)O)c5ccccc5c4N)cc3)cc2)cc(S(=O)(=O)O)c2ccccc12,inactive,13.3 µM (active) and 27.3 µM (active),inactive,17.2 µM (active),inactive,inactive,inactive,inactive,inactive,inactive,inactive,inactive,inactive,inactive,inactive,inactive,21.3 µM (active),–
O=C1NS(=O)(=O)c2ccccc21,–,inactive,inactive,inactive,inactive,inactive,–,inactive,inactive,inactive,inactive,inactive,inactive,inactive,inactive,–,–,inactive
CN1[C@@H]2CC(OC(=O)[C@H](CO)c3ccccc3)C[C@H]1[C@@H]1O[C@@H]12 (stereo partly drawn),inactive,inactive,–,–,inactive,inactive,inactive,inactive,inactive,inactive,inactive,inactive,inactive,inactive,inactive,–,–,inactive
C=C(C)C(=O)OCC(C)O (stereo not drawn),inactive,inactive,inactive,–,inactive,inactive,–,inactive,inactive,inactive,inactive,inactive,inactive,inactive,inactive,inactive,inactive,inactive
CN[C@H]1CC[C@@H](c2ccc(Cl)c(Cl)c2)c2ccccc21,29.8 µM (active),inactive,inactive,–,inactive,inactive,–,inactive,inactive,inactive,inactive,inactive,inactive,inactive,inactive,inactive,–,inactive
COc1ccc(CN(CCN(C)C)c2ccccn2)cc1,–,inactive,–,–,inactive,inactive,–,inactive,inactive,inactive,inactive,inactive,inactive,inactive,inactive,inactive,inactive,inactive
O=c1[nH]cnc2c1ncn2[C@H]1CC[C@@H](CO)O1,–,inactive,inactive,inactive,inactive,inactive,–,inactive,inactive,inactive,inactive,inactive,inactive,inactive,inactive,inactive,inactive,–
CCCCCCc1ccc(O)cc1O,inactive and 54.6 µM (active) and 61.1 µM (active),inactive,–,5.96 µM (active) and 4.87 µM (active) and 6.86 µM (active),inactive,inactive,inactive,inactive,inactive,inactive,inactive,inactive,inactive,inactive,inactive,inactive,inactive and 49 µM (active),inactive
CC(O)(P(=O)(O)O)P(=O)(O)O,inactive,inactive,inactive,inactive,inactive,inactive,–,inactive,inactive,inactive,inactive,inactive,inactive,inactive,inactive,–,–,inactive
O=CC(=O)c1ccccc1,inactive,inactive,inactive,–,inactive,inactive,–,inactive,inactive,inactive,inactive,inactive,inactive,inactive,inactive,inactive,inactive,–
CC(C)c1c(C(=O)Nc2ccccc2)c(-c2ccccc2)c(-c2ccc(F)cc2)n1CC[C@@H](O)C[C@@H](O)CC(=O)O,–,–,inactive,–,inactive,inactive,–,inactive,inactive,inactive,inactive,inactive,inactive,inactive,inactive,inactive,–,–
CN1CCc2cccc3c2[C@H]1Cc1ccc(O)c(O)c1-3,inactive,inactive,inactive,inactive,inactive,inactive,–,inactive,inactive,inactive,inactive,inactive,inactive,inactive,inactive,inactive,inactive,inactive
CCCC[P+](CCCC)(CCCC)CCCC,inactive,inactive,inactive,inactive,inactive,inactive,inactive,inactive,inactive,inactive,inactive,inactive,inactive,inactive,inactive,inactive,inactive,inactive
CC(=O)CCC(=O)O,–,inactive,inactive,inactive,inactive,inactive,–,inactive,inactive,inactive,inactive,inactive,inactive,inactive,inactive,inactive,inactive,–
CCCCC(CC)C(=O)O (stereo not drawn),inactive,–,inactive,inactive and 6.86 µM (active),inactive,inactive,–,inactive,inactive,inactive,inactive,inactive,inactive,inactive,inactive,–,–,inactive
C1=CC2C3C=CC(C3)C2C1 (stereo not drawn),inactive,inactive,inactive,–,inactive,inactive,inactive,inactive,inactive,inactive,inactive,inactive,inactive,inactive,inactive,inactive,–,inactive
Nc1ccc(O)c([N+](=O)[O-])c1,inactive,53.9 µM (active),inactive,3.03 µM (active),inactive,inactive,inactive,inactive,inactive,inactive,inactive,inactive,inactive,inactive,inactive,inactive,–,inactive
Cc1cccc(C)c1,inactive,inactive,inactive,inactive,inactive,inactive,inactive,inactive,inactive,inactive,inactive,inactive,inactive,inactive,inactive,inactive,inactive,–
O=C1NC(=O)C(c2ccccc2)(c2ccccc2)N1,–,inactive,inactive,inactive,inactive,inactive,inactive,inactive,inactive,inactive,inactive,inactive,inactive,inactive,inactive,inactive,inactive,–

# Source: PubChem BioAssay (Tox21)
